Results taken from the supplement of paper PMC8285479.
Structures can show the parent of a compound that is named as a salt. ± gives the standard deviation of the averaged measurements. Whole data set: some 1,900 compounds, median “normalised cell viability (NPI; 0 = phenylarsine oxide control, 1 = DMSO control)” near 1, cut for the lowest 2% near 0.039. This excerpt belongs to a sample that is enriched for the lowest values.

System: NCI-H1944
Assay: normalised cell viability (NPI; 0 = phenylarsine oxide control, 1 = DMSO control) (fraction of DMSO control); NCI-H1944 is a non-small cell lung cancer line; higher = more viable cells (less compound toxicity)
Details: 6 days
[1] = glucocorticoid arm: hydrocortisone 2.75 uM co-treatment, compound 1 µM
[2] = glucocorticoid arm: hydrocortisone 2.75 uM co-treatment, compound 5 µM
[3] = glucocorticoid arm: hydrocortisone 2.75 uM pre-treated 2 days and continued, compound 1 µM
[4] = glucocorticoid arm: hydrocortisone 2.75 uM pre-treated 2 days and continued, compound 5 µM
[5] = glucocorticoid arm: vehicle, compound 1 µM
[6] = glucocorticoid arm: vehicle, compound 5 µM
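Note: CTB read-out in 384-well plates, triplicate wells, NPI normalised per plate against 1 µM phenylarsine oxide (0) and 0.1% DMSO (1) controls.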

SMILES	normalised cell viability [1]	normalised cell viability [2]	normalised cell viability [3]	normalised cell viability [4]	normalised cell viability [5]	normalised cell viability [6]
COc1cc(C(O)CN)ccc1O (racemic) [(±)-Normetanephrine hydrochloride]	0.9973 ± 0.0025	1.01 ± 0.021	1.01 ± 0.01	0.867 ± 0.27	0.9953 ± 0.0045	1 ± 0.016
C[C@H]1OC[C@@H](C[N+](C)(C)C)O1 [(+)-cis-Dioxolane]	1.017 ± 0.0058	1.02 ± 0.01	1 ± 0.018	1.04 ± 0.081	1.01 ± 0.01	1.006 ± 0.0063
COc1ccc2c3c1O[C@H]1C(=O)CC[C@@]4(O)C(C2)N(CC2CC2)CCC314 (stereo partly drawn) [3-Methoxynaltrexone hydrochloride]	0.9917 ± 0.0068	0.99 ± 0.018	0.985 ± 0.013	1.02 ± 0.07	0.9977 ± 0.0025	0.998 ± 0.013
c1ccc(C2(c3ccccc3)CC2C2=NCCN2)cc1 (stereo not drawn) [Cibenzoline succinate]	0.992 ± 0.013	0.994 ± 0.027	1.003 ± 0.0058	1.02 ± 0.078	1.007 ± 0.0058	1.01 ± 0.01
CN1CCCCC1Cn1cc(C(=O)c2cc([N+](=O)[O-])ccc2I)c2ccccc21 (stereo not drawn)	1.02 ± 0.015	0.99 ± 0.026	1.04 ± 0.01	1.01 ± 0.029	1.013 ± 0.0058	1.001 ± 0.0081
CCCN1CC[C@@H]2c3cc(O)ccc3CC[C@@H]21 (racemic) [cis(+/-)-8-OH-PBZI hydrobromide]	0.993 ± 0.011	0.975 ± 0.021	1.01	1.02 ± 0.092	0.9937 ± 0.0071	1.007 ± 0.0058
C[C@H]1CNCCc2ccc(Cl)cc21 [Lorcaserin HCl]	1.003 ± 0.0064	1.02 ± 0.029	1 ± 0.019	1.02 ± 0.029	1.003 ± 0.0061	0.998 ± 0.0035
N[C@@H](Cn1ccc(=O)[nH]c1=O)C(=O)O [S(-)-Willardiine]	1.007 ± 0.0058	1.023 ± 0.0058	0.847 ± 0.28	1.02 ± 0.015	1.002 ± 0.007	1.007 ± 0.0058
c1ccc2c(c1)[I+]c1ccccc1-2 [Diphenyleneiodonium chloride]	0.45 ± 0.015	0.0556 ± 0.0019	0.649 ± 0.014	0.0883 ± 0.044	0.232 ± 0.015	0.00555 ± 0.0077
CN1CC[C@]2(CCN3CCc4c(oc5ccccc45)[C@@H]3C2)N(C)C1=O	1.003 ± 0.0058	0.974 ± 0.015	1.01	0.889 ± 0.24	1.013 ± 0.0058	1.02 ± 0.015
CCN(CC)C(=O)N[C@H]1C[C@@H]2c3cccc4[nH]cc(c34)C[C@H]2N(C)C1 [S(+)-Terguride]	0.989 ± 0.011	1.01 ± 0.02	0.79 ± 0.37	0.996 ± 0.016	0.9953 ± 0.0015	0.993 ± 0.0056
Cc1c(C(=O)c2cccc3ccccc23)c2cccc3c2n1[C@H](CN1CCOCC1)CO3 [( R)-(+)-WIN 55,212-2 mesylate]	1.004 ± 0.01	0.0209 ± 0.0039	1.01 ± 0.029	0.016 ± 0.002	1.013 ± 0.0058	0.00693 ± 0.00096
CCCn1c(C)c(C(=O)c2cccc3ccccc23)c2ccccc21	1.001 ± 0.0083	1.03 ± 0.023	1.007 ± 0.0058	1.06 ± 0.09	0.9977 ± 0.004	1.01 ± 0.023
CCC(=O)CCCCC[C@@H]1NC(=O)[C@H]2CCCCN2C(=O)[C@H]([C@@H](C)CC)NC(=O)[C@H](Cc2cn(OC)c3ccccc23)NC1=O [Apicidin]	0.387 ± 0.16	0.954 ± 0.041	0.644 ± 0.15	0.983 ± 0.03	0.0476 ± 0.028	0.96 ± 0.022
CCS(=O)(=O)Nc1cccc(C(=C2CCCCC2)c2cnc[nH]2)c1	1.006 ± 0.0063	1.04 ± 0.015	1.01 ± 0.011	1.04 ± 0.028	0.985 ± 0.013	0.9933 ± 0.0061
CN1CC[C@@]2(C)c3cc(O)ccc3N(C)C12 (single isomer, unassigned; (-)) [(-)-Eseroline fumarate]	0.9967 ± 0.0058	0.972 ± 0.013	1.03 ± 0.045	0.971 ± 0.011	0.9967 ± 0.0042	0.996 ± 0.012
CCn1cnc2c(Nc3cccc(Cl)c3)nc(N[C@@H]3CCCC[C@@H]3N)nc21	0.783 ± 0.025	0.0569 ± 0.018	1.01 ± 0.011	0.182 ± 0.0028	0.321 ± 0.043	0.0192 ± 0.0037
C[C@H](N)CN1CCc2ccc(Br)cc21 [VER-3323 hemifumarate salt]	1.001 ± 0.0085	1.01 ± 0.024	1 ± 0.011	1.05 ± 0.021	0.9897 ± 0.0015	1 ± 0.015
C[C@H]1O[C@@H](C[N+](C)(C)C)CS1	1.013 ± 0.0058	1.007 ± 0.0058	1	1 ± 0.024	0.9857 ± 0.0046	0.9857 ± 0.0038

SMILES	normalised cell viability [1]	normalised cell viability [2]	normalised cell viability [3]	normalised cell viability [4]	normalised cell viability [5]	normalised cell viability [6]
CC12CCC3C(CCC4=C(O)C(=O)CCC43C)C1CCC2=O (stereo not drawn) [4-Androsten-4-ol-3,17-dione]	0.9977 ± 0.0021	0.9747 ± 0.0093	0.999 ± 0.001	1 ± 0.011	0.995 ± 0.015	1.003 ± 0.0061
Cc1c(N)nc([C@H](CC(N)=O)NC[C@H](N)C(N)=O)nc1C(=O)N[C@H](C(=O)N[C@H](C)[C@@H](O)[C@H](C)C(=O)N[C@H](C(=O)NCCc1nc(-c2nc(C(=O)NCCC[S+](C)C)cs2)cs1)[C@@H](C)O)[C@@H](OC1OC(CO)C(O)C(O)C1OC1OC(CO)C(O)C(OC(N)=O)C1O)c1cnc[nH]1 (stereo partly drawn) [Bleomycin sulfate]	0.669 ± 0.048	0.196 ± 0.017	0.9903 ± 0.0051	0.637 ± 0.034	0.142 ± 0.024	0.0339 ± 0.0093
CCC1(c2ccc(N)cc2)CCC(=O)NC1=O (racemic) [(±)-p-Aminoglutethimide]	0.997 ± 0.0052	1.01	0.866 ± 0.23	1 ± 0.027	1.006 ± 0.0063	1
CN[C@@H]1C[C@@H](c2ccc(Cl)c(Cl)c2)c2ccccc21 [Indatraline hydrochloride]	1 ± 0.0095	0.931 ± 0.02	1.02 ± 0.021	1.04 ± 0.084	1.01	1.03 ± 0.05
C[Se]C[C@H](N)C(=O)O [Se-(methyl)selenocysteine hydrochloride]	1.006 ± 0.0069	1.02 ± 0.015	1	0.859 ± 0.28	1.006 ± 0.0069	1.01 ± 0.016
C=C(C)[C@H]1Cc2c(ccc3c2O[C@@H]2COc4cc(OC)c(OC)cc4[C@@H]2C3=O)O1 [Rotenone]	0.627 ± 0.064	0.39 ± 0.013	0.969 ± 0.016	0.685 ± 0.094	0.22 ± 0.011	0.115 ± 0.019
C=CCc1ccccc1OCC(O)CNC1(C)CCC(C(C)(C)NC(=O)CBr)CC1 (stereo not drawn) [Bromoacetyl alprenolol menthane]	0.9893 ± 0.0093	-0.000605 ± 0.0006	0.994 ± 0.016	0.0027 ± 0.0058	0.978 ± 0.004	-0.000518 ± 0.00015
C1CN1c1nc(N2CC2)nc(N2CC2)n1 [Triethylenemelamine]	1.023 ± 0.0058	0.775 ± 0.022	1.017 ± 0.0058	0.989 ± 0.015	0.993 ± 0.0082	0.273 ± 0.028
C=CCN(C1=NCCN1)c1c(Cl)cccc1Cl [Alinidine]	0.999 ± 0.012	0.992 ± 0.016	1.02 ± 0.049	1 ± 0.021	0.9973 ± 0.0031	0.9913 ± 0.0035
O=C1C=CC(=O)C=C1 [p-Benzoquinone]	1.007 ± 0.0058	1.01 ± 0.012	1.006 ± 0.0075	0.999 ± 0.03	1.01 ± 0.012	0.999 ± 0.011
Cc1nc(-c2ccc(-c3ccc(C(=O)N4CCc5cc6c(cc54)C4(CCN(C)CC4)CO6)cc3)c(C)c2)no1	0.994 ± 0.0066	0.356 ± 0.53	1.02 ± 0.02	1.1 ± 0.021	0.994 ± 0.014	0.00588 ± 0.0059
CC1C2Cc3ccc(O)cc3C1(C)CCN2CC1CC1 (single isomer, unassigned; (+)) [(+)-Cyclazocine]	1.001 ± 0.0085	1.003 ± 0.0058	1 ± 0.01	0.978 ± 0.013	1.01	0.9993 ± 0.0095
CCCN(CCC)C1CCc2cccc(O)c2C1 (racemic) [(±)-8-Hydroxy-DPAT hydrobromide]	1.02 ± 0.017	1.01 ± 0.01	1.01 ± 0.01	1.004 ± 0.0098	0.9967 ± 0.0058	0.9947 ± 0.0067
C=CCN1CC[C@]23c4c5ccc(O)c4O[C@H]2/C(=N/N=C2\CC[C@@]4(O)[C@H]6Cc7ccc(O)c8c7[C@@]4(CCN6CC=C)[C@H]2O8)CC[C@@]3(O)[C@H]1C5 [Naloxonazine dihydrochloride]	0.9893 ± 0.008	1.03 ± 0.02	1 ± 0.01	1.03 ± 0.064	0.9877 ± 0.0015	1.01 ± 0.01
CC[C@H]1CN2CCc3cc(OC)c(OC)cc3[C@@H]2C[C@@H]1C[C@H]1NCCc2cc(OC)c(OC)cc21 [Emetine dihydrochloride hydrate]	0.0625 ± 0.016	0.0175 ± 0.00036	0.342 ± 0.016	0.165 ± 0.0093	0.0125 ± 0.001	0.0108 ± 0.0029
CCCN(CCC)[C@@H]1CCc2c(F)ccc(O)c2C1 [R(+)-UH-301 hydrochloride]	1.013 ± 0.0058	1.017 ± 0.0058	1.03 ± 0.021	1.017 ± 0.0058	1.02	1.017 ± 0.0058
OC[C@H]1O[C@@H](n2cnc3cc(Cl)c(Cl)cc32)[C@H](O)[C@@H]1O [5,6-Dichlorobenzimidazole riboside]	1.007 ± 0.0058	0.998 ± 0.013	1.007 ± 0.0058	1.03 ± 0.01	0.988 ± 0.008	0.991 ± 0.0053
NC1CCc2cc(O)c(O)cc2C1 (stereo not drawn) [6,7-ADTN hydrobromide]	1.001 ± 0.009	1.01 ± 0.011	0.992 ± 0.022	1.002 ± 0.0068	0.98433 ± 0.00058	0.9887 ± 0.0059
O=C[C@H](Cl)[C@@H](O)[C@H](O)[C@H](O)CO [2-Chloro-2-deoxy-D-glucose]	1 ± 0.013	0.9953 ± 0.0015	1.01 ± 0.012	0.994 ± 0.01	0.9807 ± 0.0011	0.9817 ± 0.0067
